Screens deposited in PubChem by Broad Institute.
Sampled rows, rich in hits. Any-hit rate of the full collection: about 6.7%.
C diff growth: C. difficile growth inhibition; AID 1259249; Clostridium difficile clinical isolate growth, OD600, 24 h; active compounds read low; 86,000 tested, 0.25% active; growth activity, negative = inhibition, % at 16 µg/mL (by protocol);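 active means mean growth activity at or below -80% and every replicate also at or below -80%; inconclusive means mean at or below -80% but some replicate above -80%; inactive means mean growth activity above -80%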
T cruzi growth-1: T. cruzi proliferation inhibition. 77,000 tested, 5.9% active. inhibition, % at 8.34 µM. T. cruzi beta-gal in NIH3T3, GalScreen luminescence, 90 h. AID 624255;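 active means mean inhibition above about 93%, with at least 55% of replicates each passing it, limit read from the data, passing the limit was not always enough; inconclusive means only one of those two conditions holds; inactive means neither condition holds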
Pf Dd2 growth: blocks growth of Plasmodium falciparum Dd2 parasites; activity change, % at 10 µM; P. falciparum Dd2 growth, SYBR Green, 72 h; active compounds read low; AID 1159554; 94,000 tested, 2.3% active; in the data active means activity change below about -80%; inconclusive means no clear call, values can overlap the other calls
T cruzi growth-2: blocks T. cruzi growth in NIH3T3 host cells; T. cruzi beta-gal in NIH3T3, GalScreen luminescence, 90 h; inhibition, % at 8.35 µM; shares compounds with T cruzi growth-1; 5,600 tested, 72% active;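 active means mean replicate inhibition above about 95% and at least 55% of replicates individually reaching it, limit read from the data; inconclusive means only one of the two criteria is met; inactive means neither criterion is met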
T cruzi growth-3: blocks T. cruzi growth in NIH3T3 host cells; shares compounds with T cruzi growth-1; T. cruzi beta-gal in NIH3T3, GalScreen luminescence, 90 h; inhibition, % at 2.09 µM; 5,600 tested, 21% active; AID 651740;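 active means mean inhibition above about 95%, with at least 55% of replicates also reaching it, limit read from the data; inconclusive means meets just one of the two conditions; inactive means meets neither condition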
NIH3T3 tox: NIH/3T3 (mouse) viability loss; shares compounds with T cruzi growth-1; NIH/3T3 viability, CellTiter-Glo ATP luminescence, 90 h; cytotoxicity (signal decrease), % at 8.35 µM; 5,600 tested, 14% active; AID 651742;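 active means mean signal decrease across replicates above about 35% based on untreated-well scatter, with enough replicates individually passing, limit read from the data; inconclusive means no rule stated though some were filed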
3T3 cytotox 2: kills mouse NIH/3T3 fibroblasts. shares compounds with T cruzi growth-1. 5,600 tested, 56% active. NIH/3T3 viability, CellTiter-Glo ATP luminescence, 90 h. AID 651744. inhibition, % at 24.9 µM;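 active means mean loss of cell viability signal at or above a set limit, and enough replicates individually reaching it; inconclusive means meets only the mean limit or only the replicate share; inactive means meets neither condition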
Numbers stand for hits.

OC[C@H]1[C@@H](c2ccc(/C=C/c3ccccc3)cc2)[C@@H]2CN(Cc3cncnc3)CCCCN12 was read as C diff growth inactive, T cruzi growth-1 102, Pf Dd2 growth inactive, T cruzi growth-2 106, T cruzi growth-3 inactive, NIH3T3 tox inactive and 3T3 cytotox 2 105.
`O=C(NC1CCCC1)N1CCCCN2[C@H](C1)[C@@H](c1ccc(/C=C/c3ccccc3)cc1)[C@@H]2CO` gave C diff growth inactive, T cruzi growth-1 inactive and Pf Dd2 growth inactive.
COc1ccc(S(=O)(=O)Nc2ccc3c(c2)C(=O)N([C@@H](C)CO)C[C@H](C)[C@@H](CN(C)Cc2ccc(C(F)(F)F)cc2)OCCCC[C@H](C)O3)cc1 was read as C diff growth inactive, T cruzi growth-1 inactive and Pf Dd2 growth inactive.
Screening O=C(CC1CC1)N1CC[C@H]2[C@H](CO)Nc3ccc(-c4ccccc4)cc3[C@H]21 returned C diff growth inactive, T cruzi growth-1 inactive and Pf Dd2 growth inactive.
C[C@H]1CCCCO[C@H](CN(C)S(=O)(=O)c2ccccc2)[C@@H](C)CN([C@@H](C)CO)C(=O)c2cc(NC(=O)Nc3ccccc3)ccc2O1 was read as T cruzi growth-1 inactive and Pf Dd2 growth inactive.
O=C(Nc1ccccc1)N[C@@H]1CC[C@H](CCNS(=O)(=O)c2cccc(F)c2)O[C@H]1CO was read as C diff growth inactive, T cruzi growth-1 inactive and Pf Dd2 growth inactive.
CCCN1C[C@H](C)[C@@H](OC)CN(C)C(=O)c2ccc(NS(=O)(=O)c3cn(C)cn3)cc2OC[C@H]1C was read as T cruzi growth-1 105, Pf Dd2 growth inactive, T cruzi growth-2 inactive, T cruzi growth-3 inactive, NIH3T3 tox inactive and 3T3 cytotox 2 inactive.
For CO[C@H](CN(C)C(=O)c1ccccc1F)[C@@H](C)CN([C@H](C)CO)S(=O)(=O)c1ccc(C)cc1 the results were T cruzi growth-1 inactive and Pf Dd2 growth inactive.
For C[C@@H]1CN([C@@H](C)CO)S(=O)(=O)c2ccc(C#CC3CCCC3)cc2O[C@@H]1CN(C)Cc1cccnc1 the results were C diff growth inactive, T cruzi growth-1 103, Pf Dd2 growth inactive, T cruzi growth-2 101, T cruzi growth-3 inconclusive, NIH3T3 tox 60 and 3T3 cytotox 2 106.
O=C(C[C@H]1CC[C@@H]2[C@H](COC[C@H](O)CN2S(=O)(=O)c2ccccc2)O1)Nc1ccc(-c2ccccc2)cc1 was read as T cruzi growth-1 inactive and Pf Dd2 growth inactive.
Screening C[C@H]1CN([C@@H](C)CO)C(=O)Cc2cc(NC(=O)CCCCCC(=O)Nc3ccccc3N)ccc2O[C@H]1CN(C)Cc1ccc2c(c1)OCO2 returned C diff growth inactive, T cruzi growth-1 inconclusive, Pf Dd2 growth -88, T cruzi growth-2 inactive, T cruzi growth-3 inactive, NIH3T3 tox inactive and 3T3 cytotox 2 inactive.
`CN(C)C(=O)[C@@H]1[C@@H](CO)[C@@H]2Cn3c(ccc(C4=CCCC4)c3=O)[C@@H]2N1Cc1ccccn1` gave C diff growth inactive, T cruzi growth-1 inactive and Pf Dd2 growth inactive.
For CC(=O)N1CC2(C1)[C@H](c1ccc(-c3ccc(C#N)cc3)cc1)[C@@H](CO)N2C(C)=O the results were C diff growth inactive and Pf Dd2 growth inactive.
Screening C[C@@H]1CN([C@H](C)CO)C(=O)c2c(c3ccccc3n2C)-c2ccccc2CO[C@@H]1CN(C)Cc1cccnc1 returned C diff growth inactive, T cruzi growth-1 111, Pf Dd2 growth inconclusive, T cruzi growth-2 109, T cruzi growth-3 inactive, NIH3T3 tox inactive and 3T3 cytotox 2 51.
For C[C@@H]1CCCCO[C@@H](CN(C)C(=O)C2CCCCC2)[C@H](C)CN([C@@H](C)CO)C(=O)c2cc(NS(=O)(=O)c3ccc(Cl)cc3)ccc2O1 the results were C diff growth inactive, T cruzi growth-1 inconclusive, Pf Dd2 growth inactive, T cruzi growth-2 109, T cruzi growth-3 inactive, NIH3T3 tox inactive and 3T3 cytotox 2 34.
For Cc1noc(C)c1NC(=O)Nc1ccc2c(c1)CC(=O)N([C@H](C)CO)C[C@H](C)[C@@H](CN(C)C(=O)Nc1c(C)noc1C)O2 the results were C diff growth inactive, T cruzi growth-1 inactive and Pf Dd2 growth inactive.
For Cc1noc(C)c1S(=O)(=O)Nc1ccc2c(c1)CC(=O)N([C@@H](C)CO)C[C@@H](C)[C@@H](CN(C)S(=O)(=O)c1ccc(Cl)cc1)O2 the results were C diff growth inactive, T cruzi growth-1 inconclusive, Pf Dd2 growth inactive, T cruzi growth-2 inactive, T cruzi growth-3 inactive, NIH3T3 tox inactive and 3T3 cytotox 2 39.
For O=C(C[C@@H]1CC[C@H]2[C@@H](COC[C@H](O)CN2CCC(F)(F)F)O1)NCC1CCCCC1 the results were C diff growth inactive, T cruzi growth-1 109, Pf Dd2 growth inactive, T cruzi growth-2 inactive, T cruzi growth-3 inactive, NIH3T3 tox inactive and 3T3 cytotox 2 inactive.
For CO[C@@H]1CN(C)C(=O)c2ccc(NC(=O)C3CCOCC3)cc2OC[C@@H](C)N(C(=O)C2CCOCC2)C[C@H]1C the results were C diff growth inactive, T cruzi growth-1 inactive and Pf Dd2 growth inactive.
C[C@@H]1CCCCO[C@@H](CN(C)S(=O)(=O)c2cccs2)[C@@H](C)CN([C@@H](C)CO)C(=O)c2cc(NS(=O)(=O)c3ccccc3)ccc2O1 was read as C diff growth inactive, T cruzi growth-1 inactive and Pf Dd2 growth inactive.
For O=C(C[C@@H]1C[C@H]2c3cc(NC(=O)Nc4ccccc4)ccc3O[C@H]2[C@H](CO)O1)NCc1ccncc1 the results were T cruzi growth-1 inactive and Pf Dd2 growth inactive.
Screening COC(=O)C[C@@H]1CC[C@H]2[C@H](COc3ccc(NS(=O)(=O)c4ccc(F)cc4)cc3C(=O)N2C)O1 returned C diff growth inactive, T cruzi growth-1 inactive and Pf Dd2 growth inactive.
For COc1cccc(S(=O)(=O)N(C)C[C@H]2OCc3ccccc3-c3c(n(C)c4ccccc34)C(=O)N([C@H](C)CO)C[C@H]2C)c1 the results were C diff growth inactive, T cruzi growth-1 inactive and Pf Dd2 growth inactive.
COc1ccc2c3c([nH]c2c1)[C@H](CO)N(C)CC31CCN(S(=O)(=O)c2ccc(C)cc2)CC1 was read as C diff growth inactive and Pf Dd2 growth inactive.
CO[C@H]1CC[C@@H]2CCN(C)C(=O)[C@@H](C)[C@@H](OC)CN(C)C(=O)c3cccc(C#N)c3OC[C@@H]1O2 was read as T cruzi growth-1 inactive and Pf Dd2 growth inactive.
